These sequences were tested against TULP4 (assay: pooled miR-30 sensor sort-seq; sequence = guide strand). Settings: shRNA.
TACAGCTGTCGTCTGGTTGGTC gave a sensor-assay potency score (higher = more potent) of -0.0173. Sequence TTTCTGACTCTTCACTTTCTTC has a sensor-assay potency score (higher = more potent) of -1.27. Work on TTGAAATTTATCCTCTGTGGAG yielded a sensor-assay potency score (higher = more potent) of -0.662. TTAAAGTCACTCAAAGTCCTAG gave a sensor-assay potency score (higher = more potent) of 0.213. TTTGTCTTATTCAACTTCTTTG was tested, and the sensor-assay potency score (higher = more potent) was -1.04.

These sequences were tested against TUSC2 in the same assay as above. Settings: shRNA.
Sequence TAGAACATAGAGCCGCGGCGCG has a sensor-assay potency score (higher = more potent) of -1.07. In the case of ATTCTTATGCACTCGCCTCAGC, the sensor-assay potency score (higher = more potent) is reported as -1.06. Work on TGTCTCCTCATAGAACTCGTGA yielded a sensor-assay potency score (higher = more potent) of -0.468. For TCTCCTCATAGAACTCGTGAGC, the sensor-assay potency score (higher = more potent) was -1.05. In the case of TTGGTGACGATTGTCTCCTCAT, the sensor-assay potency score (higher = more potent) is reported as 0.0125. In the case of TCTTGGTGACGATTGTCTCCTC, the sensor-assay potency score (higher = more potent) is reported as -0.566. TCATCATAGAACATAGAGCCGC was tested, and the sensor-assay potency score (higher = more potent) was -0.771. TCATAGAACATAGAGCCGCGGC gave a sensor-assay potency score (higher = more potent) of -0.488. For AATCAGATTCTTATGCACTCGC, the sensor-assay potency score (higher = more potent) was 0.0606. TTCTTGGTGACGATTGTCTCCT gave a sensor-assay potency score (higher = more potent) of -0.377. AAGCTTGCTCAGCTCCTGCTGC was tested, and the sensor-assay potency score (higher = more potent) was -0.817. TCCTCATCATAGAACATAGAGC gave a sensor-assay potency score (higher = more potent) of -1.99.

These sequences were tested against TUT1 in the same assay as above. Settings: shRNA.
In the case of AAACACACTTCGAAGTCCCTGG, the sensor-assay potency score (higher = more potent) is reported as 0.0034. TCGTAGTTCTACCAGGTGCCGG showed a sensor-assay potency score (higher = more potent) of -1.53. TCCTTGTCCATGACAACACTGG gave a sensor-assay potency score (higher = more potent) of -1.19. Work on TAGGAAGTACTCAGAGAGCTGA yielded a sensor-assay potency score (higher = more potent) of 0.227. TTGTCCATGACAACACTGGCCA showed a sensor-assay potency score (higher = more potent) of -0.399. Work on TGACAGAACTTGACCACAGGGC yielded a sensor-assay potency score (higher = more potent) of 0.248. Work on TAGTTCTACCAGGTGCCGGTGC yielded a sensor-assay potency score (higher = more potent) of -0.799. Sequence TACTGAGGGAGACATCACCGTG has a sensor-assay potency score (higher = more potent) of -1.54. TTTGGACTCGATACACCCCAGG showed a sensor-assay potency score (higher = more potent) of -0.836. TCTAGCAGTGGTGAAGCTGGAG gave a sensor-assay potency score (higher = more potent) of -0.366. With TTGGGGTCTCTGCTAGTTCCGA the sensor-assay potency score (higher = more potent) was -1.32. Work on TTCTCGCAGCTCGTAGTTCTAC yielded a sensor-assay potency score (higher = more potent) of -0.83.

These sequences were tested against TXLNG in the same assay as above. Settings: shRNA.
In the case of TTGCACTCTGAATCTTGCTGAC, the sensor-assay potency score (higher = more potent) is reported as 0.000943. In the case of TTCTCATTGAGCTCATTCCTTT, the sensor-assay potency score (higher = more potent) is reported as -0.993. Work on TTCTTCTTCCTCTCGTGCCTGC yielded a sensor-assay potency score (higher = more potent) of -0.0706. TTTCTTTGTCATCTTTTCCATT was tested, and the sensor-assay potency score (higher = more potent) was -0.923. Work on TTCCTTACGTTTGAACACCTTA yielded a sensor-assay potency score (higher = more potent) of -0.525. TAACGTCTTATTGTGACGCTGA showed a sensor-assay potency score (higher = more potent) of 0.553. In the case of TTCTCTGTTATAAAGTCACTGC, the sensor-assay potency score (higher = more potent) is reported as -0.298. TTAAACTATTCAAAACTGCTAA gave a sensor-assay potency score (higher = more potent) of -0.454. TTTTAGTTGTACTTCCTGCTGT gave a sensor-assay potency score (higher = more potent) of 0.554. TTTAGTTGTACTTCCTGCTGTT gave a sensor-assay potency score (higher = more potent) of 0.906. With TTCGATGAGCTTCTTTAGCTTC the sensor-assay potency score (higher = more potent) was -0.258.
Note: reference of the scale not given here.
